The campaign covered roughly 330,000 compounds. About 4,900 (1.5%) were called active. The sample holds actives, similar compounds and a random draw of the others, so the mix is not that of the screen. Unmarked numbers belong to inactive results.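 Rule for the calls: active = inhibition above the mean inhibition across the screen plus 3 SD (cut at about 25% in these data); inactive = the rest.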

The target of this test is Platelet-activating factor acetylhydrolase (Homo sapiens) (UniProt Q13093). The test can be described thus: pPAFAH enzyme inhibitors, primary screen, biochemical, fluorescence polarization, human (AID 463082).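 Note: inhibitors block binding of the rhodamine activity-based probe so polarization drops; 0% = enzyme with DMSO and 100% = wells lacking pPAFAH.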 The settings on record: recombinant pPAFAH, FP-rhodamine probe fluorescence polarization; at 3.39 µM; stronger effect = higher value. In general terms: In fluorescence polarisation assays a small probe gives low polarisation when free and higher when bound to something large.
Chain of Platelet-activating factor acetylhydrolase (Homo sapiens) (Q13093 whole entry, looked up): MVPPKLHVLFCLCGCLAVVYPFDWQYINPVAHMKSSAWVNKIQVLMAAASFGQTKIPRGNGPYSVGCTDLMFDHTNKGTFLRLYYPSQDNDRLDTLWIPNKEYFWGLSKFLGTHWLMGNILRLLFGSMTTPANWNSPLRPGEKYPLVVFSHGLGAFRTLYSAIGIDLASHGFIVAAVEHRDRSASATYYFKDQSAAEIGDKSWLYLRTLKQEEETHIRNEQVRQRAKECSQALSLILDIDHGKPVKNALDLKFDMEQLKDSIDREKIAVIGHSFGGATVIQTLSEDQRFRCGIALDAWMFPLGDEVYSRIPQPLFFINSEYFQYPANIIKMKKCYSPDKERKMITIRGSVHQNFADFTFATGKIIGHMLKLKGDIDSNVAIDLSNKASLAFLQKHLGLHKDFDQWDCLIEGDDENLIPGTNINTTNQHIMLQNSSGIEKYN
Turning to `O=C(N=C1SC2CS(=O)(=O)CC2N1c1ccccc1)c1ccccc1` (stereo unspecified), the inhibition (in general, the relative decrease from the control value, in per cent) is -2.21%.

On to `COc1ccc(C(CNC(=O)c2cccc(NS(=O)(=O)c3ccc(C)c(F)c3)c2)N2CCCC2)cc1` (stereo unspecified), for which the inhibition is 5.75%.

Take `O=c1oc2ccc(C#CC3(O)CCCCC3)cc2cc1-n1cc(-c2ccsc2)nn1`: the inhibition is -0.61%.

Regarding `O=C(NCCc1ccco1)c1nn(Cc2ccccc2)c(=O)c2ccccc12`, the inhibition is 1.41%.

For `COc1ccc(Cn2nnc3c(=O)[nH]c(C4CCN(C(=O)c5ccccc5Cl)CC4)nc32)cc1`, the inhibition is 9.22%.

In the case of `O=C(CNC(=O)c1ccccc1Br)NCCSc1ccc(Br)cc1`, the inhibition is 6.87%.

`Cn1c(=O)c2c(ncn2CC(=O)N/N=C/c2cn[nH]c2-c2ccc(F)cc2)n(C)c1=O`: the inhibition is 1.61%.

Consider `CC(=O)c1sc2nc(SCC(=O)N3CCCCC3)[nH]c(=O)c2c1C`, for which the inhibition is 13.1%.

Turning to `O=C(COC(=O)c1ccc(F)cc1)Nc1ccc2c(c1)OCO2`, the inhibition is 9.5%.

As for `O=C(CSc1ncnc2c1oc1ccccc12)NC1CCCC1`, the inhibition was -0.51%.

For the molecule `CC1=NNC(=O)C1CCC(=O)N/N=C(\C)c1ccc(Cl)cc1` (stereo unspecified), the inhibition was 3.21%.

In the case of `CCn1nc(C)c(NC(=O)/C=C/c2ccc(OC)c(COc3ccc(Br)cc3)c2)c1C`, the inhibition was 7.11%.

For `NC(=O)NC(=O)CSc1nc2cc([N+](=O)[O-])ccc2n1-c1cccc(C(F)(F)F)c1`, the inhibition was 18.1%.

In the case of `O=C(COC(=O)c1ccc(S(=O)(=O)N2CCc3ccccc3C2)cc1)NC(=O)NCc1ccco1`, the inhibition is -5.65%.

With `Cc1cc(C)cc(N(CC(=O)NC2CCCC2)C(=O)CCC(=O)Nc2nccs2)c1`, the inhibition is 1.33%.

As to `COc1cc(C(=O)NCC(=O)NCCSc2ccc(Br)cc2)cc(OC)c1OC`, the inhibition is 2.53%.

For `NC(=O)c1ccsc1NC(=O)COC(=O)COc1ccc(C=O)cc1`, the inhibition is 7.9%.

For the molecule `Cc1ccc(Nc2nc(CSc3nnnn3-c3ccccc3)cc(=O)[nH]2)cc1`, the inhibition was 27.2% (active).

For `CC(C)C(=O)Nc1oc(-c2ccccc2)cc1C#N`, the inhibition was -0.35%.

Consider `CC(=O)c1ccc(-c2ccc(Cn3c(C)nc4cc(N)c(C)nc43)cc2)cc1`, for which the inhibition was 3.76%.

Turning to `COc1ccccc1C(=O)NCC(=O)NCCSc1ccc(Br)cc1`, the inhibition was 28.6% (active).

In the case of `COC(=O)c1c(NC(C)=O)sc(C(=O)Nc2ccccc2OC)c1C`, the inhibition was -5.75%.

Regarding `CC(C)N(C(=O)[C@H]1C[C@H](CC(=O)NC(C)(C)C)C(=O)N2CCc3c([nH]c4ccc(Cl)cc34)[C@]12C)C(C)C`, the inhibition was 3.29%.

Regarding `O=C1CCC([N+](=O)[O-])C(c2ccccc2Br)N1` (stereo unspecified), the inhibition is 2.25%.

For `COc1cc(NS(=O)(=O)c2ccc(NC(C)=O)cc2)cc(OC)c1`, the inhibition is 2.89%.

For the molecule `COc1cccc(CNC(=O)C2CCCN(S(=O)(=O)N3CC(C)CC(C)C3)C2)c1` (stereo unspecified), the inhibition is 2.82%.

On to `COc1cc(OC)c(/C=N/NC(=O)c2ccc([N+](=O)[O-])cc2)cc1Br`, for which the inhibition is 2.36%.

As to `Cc1ccn2c(=O)nc(SCC(=O)NCc3ccc(F)cc3)nc2c1`, the inhibition is 26.8% (active).

`O=C(COC(=O)CNS(=O)(=O)c1ccc(F)c(F)c1F)NC1CCCC1`: the inhibition is 29.2% (active).

`COc1ccc(CCNC(=O)Cc2ccc(C)cc2)cc1OC`: the inhibition is 0.86%.

With `Cc1cc(NC(=O)C(C)N2C(=O)c3ccccc3S2(=O)=O)no1` (stereo unspecified), the inhibition is 5.49%.

Regarding `CCCCCCSc1ccc([C@@H]2[C@H]3C(=O)N(CC)C(=O)[C@H]3[C@]3(C(=O)OC)CCCCN23)cc1`, the inhibition is 6.84%.

Take `Cn1c2ccccc2c2cc(/C=C(\NC(=O)c3ccccc3)C(=O)NCC(=O)O)ccc21`: the inhibition was 24.7% (active).

As for `O=C1C=C(c2cccc(Cl)c2O)C[C@@H](c2ccc(F)cc2)C1`, the inhibition is 4.07%.

For `O=C(NCCc1ccccn1)c1cc(C(=O)C2CCCCC2)c[nH]1`, the inhibition was 4.41%.

Take `Cc1c(CC(=O)N2CCN(C(=O)C3COc4ccccc4O3)CC2)c(=O)oc2c(O)c(O)ccc12` (stereo unspecified): the inhibition is 80.7% (active).

Consider `COc1ccc(COC(=O)NC(C(=O)O)c2ccccc2)cc1` (stereo unspecified), for which the inhibition was -0.13%.

Consider `COc1ccc(CNc2cc(C)cc(C)c2)cc1OC`, for which the inhibition is 0.82%.

For the molecule `Cc1cc(C)n(C(=O)c2ccc(C)c(S(=O)(=O)N3CCOCC3)c2)n1`, the inhibition was 2.24%.

Regarding `CCN1CCN(C(=O)C2CCN(S(=O)(=O)c3cc(Cl)ccc3Cl)CC2)CC1`, the inhibition is 3.87%.

Consider `COc1ccc(-n2cc(-c3ccccc3)c3c(=S)nc[nH]c32)cc1`, for which the inhibition is 16.5%.

For `CCOC(=O)C1C(=O)OC2(CCCC2)C1C(=O)OCC` (stereo unspecified), the inhibition was -0.69%.

For the molecule `C=C(C)COc1ccc(-c2n[nH]c(C)c2-c2ccccc2)c(O)c1`, the inhibition was 13.4%.

For `O=C(CCc1nnc2ccc(NCc3ccco3)nn12)Nc1cc(F)ccc1F`, the inhibition was 32.9% (active).

Take `C=C(C)CNC(=S)N/N=C/c1ccccc1OCC(=O)O`: the inhibition is 0.9%.

Turning to `COc1ccc(OC)c(NC(=O)C2CCCN2S(=O)(=O)c2cccc3nsnc23)c1` (stereo unspecified), the inhibition was 1.9%.

In the case of `COc1ccc2nc(SCc3ccccc3)nc(C)c2c1`, the inhibition is 3.07%.

In the case of `O=C(C1CCN(Cc2ccc(Cl)cc2)CC1)N1CCN(Cc2ccc3c(c2)OCO3)CC1`, the inhibition was 6.74%.

On to `COc1ccc(OC)c(-c2csc(NC(=O)COC(=O)C3CC3)n2)c1`, for which the inhibition was 5.42%.

As for `CCOC(=O)N/N=C/c1cn(Cc2ccccc2Cl)c2ccccc12`, the inhibition was 30.1% (active).

For `Cc1ccc(-c2ccnc3[nH]n(-c4ccccc4)c(=O)c23)cc1`, the inhibition is 2.79%.

`N#C/C(=C\c1ccc(O)c(O)c1)C(=O)NCc1ccccc1`: the inhibition was 28.2% (active).

Regarding `COc1ccc(-n2nnnc2-c2nc3ccccc3s2)cc1`, the inhibition is -4.42%.

For `CCc1nnc(SCc2cccc(F)c2)nc1CC`, the inhibition was 7.48%.

On to `CC(NC(=S)NC1CCCCC1)C(c1ccccc1)N1CCOCC1` (stereo unspecified), for which the inhibition was 2.17%.

With `C=CCNC(=O)C1CC2c3ccccc3C1c1ccccc12` (stereo unspecified), the inhibition was 3.92%.

With `Cc1ccsc1C(=O)OCC(=O)Nc1cccc(F)c1`, the inhibition was 31.5% (active).

Regarding `N#CC(Cc1cc2ccccc2n1S(=O)(=O)c1ccccc1)OCc1ccccc1` (stereo unspecified), the inhibition was 3.57%.

Take `Cc1cc(NC(=O)CSC2=NS(=O)(=O)c3cc(Cl)ccc3N2)no1`: the inhibition is -4.37%.

Turning to `CNC(=S)N/N=C/c1cn(Cc2ccc(C)cc2)c2ccccc12`, the inhibition was 18.1%.

Turning to `Cc1cc(S(=O)(=O)Nc2ccc(C(=O)NCC(c3ccco3)N3CCCC3)cc2)ccc1F` (stereo unspecified), the inhibition was -0.43%.

On to `COc1ccc(OC)c(Nc2nc(-c3ccc(O)c(O)c3)cs2)c1`, for which the inhibition was 49.9% (active).

Turning to `Cc1cccc(CCNS(=O)(=O)c2ccc3c(c2)NC(=O)CO3)c1`, the inhibition is 9.07%.

Take `CC(=O)Nc1ccc(Oc2ccc3c(c2)C(=O)NC3=O)cc1`: the inhibition was -0.12%.

Consider `COc1ccccc1C(CNC(=O)c1cccc(S(=O)(=O)Nc2ccc(F)cc2)c1)N(C)C` (stereo unspecified), for which the inhibition was 28.3% (active).

Regarding `O=C1N[C@H](Cc2c[nH]c3ccccc23)COC(=O)[C@H](Cc2ccc(F)cc2)C/C=C\C[C@H]1CC(=O)N(CCO)Cc1ccccc1`, the inhibition was 21.3%.

Consider `Cc1cc(=O)oc2c1ccc1ccccc12`, for which the inhibition was 1.01%.

Turning to `COc1cccc(/C=N/Nc2ccc(Cl)nn2)c1`, the inhibition is -0.67%.

On to `CCCC(C)C(=O)NCc1ccncc1` (stereo unspecified), for which the inhibition is -2.95%.

Regarding `O=C(c1n[nH]c2c1CCC2)N1CCCC(Nc2cccc(F)c2)C1` (stereo unspecified), the inhibition was -0.4%.

With `Cc1nnc(SCC(=O)Nc2cccc(N)c2)n1-c1ccccc1`, the inhibition is 6.08%.

For `CCOC(=O)C1CCN(Cc2coc3ccc(Cl)cc3c2=O)CC1`, the inhibition is -3.13%.

Take `Cc1ccc(O/C=C2\OC(=O)c3ccccc32)cc1`: the inhibition is -0.55%.

In the case of `CSc1ccc(S(=O)(=O)Nc2cccc(F)c2)cc1`, the inhibition was 32.8% (active).

Consider `CCOc1ccc(OCC)c(-c2c(=O)n(OCc3ccc(Cl)cc3)c3ccccc3[n+]2[O-])c1`, for which the inhibition is 5.98%.

Regarding `O=C(O)c1ccc(N/N=C/c2cn(-c3ccccc3)nc2-c2cccs2)cc1`, the inhibition was 34% (active).

`Cc1nn(C(C)CC(=O)O)c(C)c1C` (stereo unspecified): the inhibition is 1.08%.

For the molecule `Cc1ccc(C(=O)O)cc1-c1ccc(/C=C2\SC(=O)N(CC(=O)Nc3ccc4c(c3)OCO4)C2=O)o1`, the inhibition is 30.2% (active).

For `O=C(Nc1ccc(OC(F)(F)F)cc1)c1ccc2c(c1)no[n+]2[O-]`, the inhibition was 25.4% (active).

On to `CCCCCCCC(=O)OC(CN1CCCCCC1)CN1CCCC1=O` (stereo unspecified), for which the inhibition is -5.64%.

Regarding `COC(=O)C1(CCSC)NC(c2ccc(OC)cc2OC)C2C(=O)N(c3cccc(C(C)=O)c3)C(=O)C21` (stereo unspecified), the inhibition was 8.06%.

As for `Cc1ccc(NC(=O)C2CC(=O)N(c3ccc4c(c3)OCCO4)C2)cc1S(=O)(=O)N1CCCCCC1` (stereo unspecified), the inhibition is 0.97%.

On to `Cc1ccccc1Cn1nc(C)c(NC(=O)C(F)(F)F)c1C`, for which the inhibition is -5.3%.

Consider `CC(=O)N1c2ccc(S(=O)(=O)NCCC(=O)N(C)C3CCCCC3)cc2CC1C` (stereo unspecified), for which the inhibition is 1.62%.

For the molecule `Cc1ccc(N(C(=O)CNC(=O)c2ccco2)C(C(=O)NC2CCCC2)c2ccncc2)cc1` (stereo unspecified), the inhibition was 3.58%.

As to `C/C(=N\Nc1cccc(C(=O)O)c1)c1ccc2c(c1)Nc1ccccc1S2`, the inhibition was 32.8% (active).

Regarding `CC1(C)CC(=O)C/C(=N\NC(=O)c2cccs2)C1`, the inhibition is 1.45%.

Consider `Cc1cccc(C(=O)O)c1[N+](=O)[O-]`, for which the inhibition is 1.3%.

`O=C(CCN1CCN(c2ccccc2)CC1)NNC(=S)Nc1ccccc1`: the inhibition was 3.64%.

Consider `Cc1cccc(C)c1NC(=O)CNC(=O)Cc1ccc(Br)cc1`, for which the inhibition was 1.92%.

Regarding `COc1ccc(OCC(=O)OCCN(C)C)cc1`, the inhibition was 0.82%.

(Values after PubChem BioAssay AID463082 (The Scripps Research Institute Molecular Screening Center, 2010).)
